Screening results deposited in PubChem BioAssay by several laboratories.
APP 5UTR inh = APP translation inhibition; inhibition, % at 2 µM; AID 1285; actives 0.82% (n = 190,000); SH-SY5Y APP 5'UTR-luciferase reporter, luminescence;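 active = inhibition above a set limit, derived from the sample mean plus 3 SD, cut at about 45% in these data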
Ba/F3 V617F tox = loss of viability in JAK2V617F-driven Ba/F3 cells; Ba/F3 EpoR-JAK2V617F viability, ATP luminescence; inhibition, % at 5.6 µM; actives 1.1% (n = 220,000); AID 1446;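 active = inhibition above the campaign mean plus 3 SD over all tested compounds, cut at about 24% in these data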;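 note: cytokine-independent growth of Ba/F3 cells driven by EpoR plus mutant JAK2; 0% = DMSO-treated cells and 100% = JAK inhibitor I control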
IEC-6 tox = counter-screen for KLF5 inhibitors: cytotoxicity in IEC-6 cells | IEC-6 cytotoxicity, luminescence viability | inhibition, % at 5 µM | actives 0.78% (n = 290,000);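 note: 0% = plate median of test compound wells and 100% = cytotoxic reference compound wells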
KLF5 inh = suppresses KLF5 promoter-driven expression | DLD-1 KLF5 promoter-luciferase reporter, luminescence | inhibition, % at 5 µM | actives 0.23% (n = 290,000);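 active = inhibition above a per-plate limit of that plate's mean compound inhibition plus 3 SD, cut at about 60% in these data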;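 note: 0% = DMSO wells and 100% = LY294002 at 200 µM; higher means less KLF5 promoter-driven luciferase light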
BaF3 tox = reduces parental Ba/F3 cell viability, JAK2V617F counter-screen. actives 1.1% (n = 220,000). inhibition, % at 5.6 µM. CellTiter-Glo ATP luminescence;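 active = inhibition above a per-campaign cutoff, the mean inhibition of all tested compounds plus 3 SD, cut at about 27% in these data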;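 note: 0% = DMSO wells and 100% = JAK Inhibitor I control wells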
IEC-6 cytotox cf = confirmation of cytotoxic compounds in rat IEC-6 intestinal epithelial cells | shares compounds with IEC-6 tox | IEC-6 rat intestinal epithelial viability, luminescence | inhibition, % at 5 µM | actives 63% (n = 1,900);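 note: 0% = vehicle and 100% = reference cytotoxic drug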
* = called active by the depositor; nt = no result shown. Shown are actives, neighbours in structure and some others; about 1.9% of the full set was active somewhere. Cut-off read from the data, not from the text of the source, unless noted: active = inhibition above about 22%; inactive = the rest.

SMILES | APP 5UTR inh | Ba/F3 V617F tox | IEC-6 tox | KLF5 inh | BaF3 tox | IEC-6 cytotox cf
C=CCN=c1scc(-c2ccc3c(c2)NC(=O)CO3)n1/N=C(\C)c1ccccn1 | 51.6* | 100.4* | 41.0* | 56.6 | 90.5* | 30.8*
CSCC[C@H](NC(=O)[C@@H]1Cc2c([nH]c3ccccc23)C2c3ccccc3C(=O)N21)C(=O)NCC1CCCO1 (stereo not given in full) | nt | nt | -0.7 | -10.3 | nt | nt
Cc1cc(C)cc(C(=O)NCC(=O)OCC(=O)N2CCN(S(=O)(=O)c3ccc4ccccc4c3)CC2)c1 | -5.7 | -0.9 | -2.2 | -21.7 | 6.7 | nt
CCOc1[nH]n(-c2ccc(Cl)cc2)c(=O)c1C=NCc1cccnc1 | -32.0 | 0.7 | 0.7 | -14.5 | 5.2 | nt
CC(=O)c1ccc(NC(=S)Nc2cccc3ccccc23)cc1 | nt | nt | 63.2* | -70.5 | nt | 5.9
NC(=O)c1ccc[n+](CC(=O)c2ccc(NC(=O)c3ccccc3)cc2)c1 | nt | nt | 4.0 | -25.0 | nt | nt
CCOC(=O)C1CCCN(C(=O)c2ccc3nc(-c4cccc(OC)c4)oc3c2)C1 (stereo not given) | nt | nt | 29.5* | -51.3 | nt | 14.8
O=C(COC(=O)c1cccs1)NCC1CCCCC1 | -1.1 | -0.9 | -3.7 | 11.0 | 4.1 | nt
CC(=O)Oc1ccc(N2C(=O)c3cccc4c([N+](=O)[O-])ccc(c34)C2=O)cc1 | nt | nt | 6.6 | -41.9 | nt | nt
O=C1C(=O)N(C/C=C/c2ccccc2)c2ccccc21 | nt | nt | 89.4* | 5.0 | nt | 65.4*
CC1CN(CCOc2ccccc2C(C)C)CC(C)O1 (stereo not given) | nt | nt | 1.7 | -13.9 | nt | nt
Cc1ccc(C(=O)Nc2ccn(Cc3ccc(F)cc3)n2)o1 | -5.7 | 23.2 | 74.4* | -43.6 | 2.0 | 8.7
COc1cc(CNCCN2CCOCC2)ccc1OCc1ccc(Cl)cc1 | -4.5 | -1.2 | 1.9 | -37.7 | 4.4 | nt
CCn1ncc(C2=NOC(C(=O)NCc3ccccc3)C2)c1C (stereo not given) | 71.7* | 80.4* | 66.0* | 51.9 | 77.6* | 57.2*
O=C(CN1c2ccccc2S(=O)(=O)c2ccccc21)Nc1ccccc1F | nt | nt | 2.6 | -8.3 | nt | nt
COc1ccc(C2CC(=O)N(C)c3ccccc3S2)cc1 (stereo not given) | -6.3 | 3.7 | 23.7* | -30.2 | -6.1 | 9.4
COC(=O)[C@H](C)NC(=O)NCc1ccccc1 | nt | -1.4 | -5.0 | -32.2 | 1.1 | nt
CCN(CC)S(=O)(=O)c1ccc(N/N=C/c2cccnc2)nc1 | nt | -3.0 | 1.8 | -4.7 | -1.7 | nt
O=C(Nc1nc(-c2ccccn2)cs1)c1ccc(Br)s1 | 25.1 | 2.1 | 30.1* | 13.3 | 5.1 | 69.8*
CSc1cccc(NS(=O)(=O)c2ccc3c(c2)CCN3C(C)=O)c1 | nt | nt | 33.4* | 41.9 | nt | 19.0
COc1ccc(CC(=O)Nc2nnc(SCC(=O)NCc3ccco3)s2)cc1OC | 6.8 | -1.8 | -3.8 | -14.7 | 4.7 | nt
O=[N+]([O-])c1ccc(Cl)cc1Sc1nc2ccccc2o1 | 13.7 | -3.7 | -0.4 | -32.0 | -1.1 | nt
CN(C)CCNC(=O)/C=C/c1cn(-c2ccccc2)nc1-c1cc2ccccc2oc1=O | 19.2 | -0.3 | -5.4 | -9.8 | 6.7 | nt
Cn1c(=O)c2c(nc(NCC3CCCC(CN)C3)n2Cc2ccc(Cl)cc2Cl)n(C)c1=O (stereo not given) | nt | nt | 59.8* | -40.0 | nt | 38.8*
CC(C)c1nc(SCC(=O)Nc2ccc(C(=O)O)cc2)c2c3c(sc2n1)CCCC3 | nt | nt | -3.8 | -37.4 | nt | nt
SMILES | APP 5UTR inh | Ba/F3 V617F tox | IEC-6 tox | KLF5 inh | BaF3 tox | IEC-6 cytotox cf
Cc1nnc(NC(=O)c2nc(S(=O)(=O)Cc3ccccc3C)ncc2Cl)s1 | nt | nt | 68.9* | 19.5 | nt | 17.0
CC1CCN(Cc2nnnn2CCCC(=O)N(C)C(C)c2ccccn2)CC1 (stereo not given) | nt | nt | -0.3 | -42.3 | nt | nt
CCC(C)NC(=O)NC(=O)N(C1CCCCC1)S(C)(=O)=O (stereo not given) | -2.0 | -1.1 | -2.3 | -15.2 | 0.7 | nt
O=C(COc1ccc([N+](=O)[O-])cc1)Nc1ccc(C(=O)NCc2cccnc2)cc1 | -8.7 | 10.1 | 30.3* | -22.2 | 1.4 | -6.3
COC(=O)c1sccc1NC(=O)c1cc(-c2cccc(C)c2)nc2ccccc12 | -9.3 | 4.1 | 1.5 | -23.9 | 8.5 | nt
CCOC(=O)c1c(C)nc2cc(C)ccn12 | -2.4 | 1.7 | -6.2 | -16.6 | 2.7 | nt
Cc1nc2ccccc2c2oc(C(=O)NCCCN3CCCC(C)C3)cc12 (stereo not given) | nt | nt | 1.9 | -11.1 | nt | nt
Cc1nnc(N/N=C\c2ccc(-c3ccccc3[N+](=O)[O-])o2)n1N | 0.2 | 1.5 | 57.8* | -85.4 | 10.6 | -4.5
O=C(OC1CCCCC1)c1ccc(NC(=O)c2ccco2)cc1 | -51.4 | -0.7 | 31.6* | -87.1 | 3.8 | 22.8*
Cc1nc(NC(=O)c2ccco2)sc1C(=O)O | nt | nt | 35.2* | -1.5 | nt | 27.0*
O=C(CCCCCNc1nc(=S)[nH]c2ccccc12)NCc1ccccc1Cl | 4.5 | 0.1 | 0.0 | -5.8 | 1.6 | nt
O=C(CN1C(=O)c2ccccc2S1(=O)=O)c1ccccc1 | 3.3 | -4.8 | 4.1 | 13.8 | 0.1 | nt
Cc1cccc(/C=N/Nc2cc(N3CCOCC3)nc(N3CCOCC3)n2)c1 | 15.1 | 12.0 | 23.6* | -16.2 | 18.9 | 94.1*
Cc1cn2c(nc1=O)OC1CC2OC1CO (stereo not given) | nt | -2.8 | -6.8 | -20.6 | -7.7 | nt
COc1cc(CNCCCN2CCOCC2)cc(Br)c1OCc1ccc(Cl)cc1 | 9.6 | 30.5* | 53.1* | -18.7 | 72.7* | 45.6*
CCc1ccc(C(=O)N2CCN(c3ccc(NC(=O)c4cccnc4)cc3)CC2)cc1 | nt | nt | 8.8 | -3.0 | nt | nt
O=C(CSc1cccc[n+]1[O-])Nc1ccccc1Oc1ccccc1 | -5.9 | 3.4 | 23.5* | -10.3 | 8.1 | 6.1
Cc1ccc(/C=C/c2ccc(N(C)C)cc2)[n+](C)c1 | nt | nt | 32.2* | -6.7 | nt | 25.6*
COc1ccc(CNC(=O)C2CC(c3ccccc3[N+](=O)[O-])=NO2)cc1 (stereo not given) | -11.1 | 2.9 | 0.1 | -29.2 | 5.6 | nt
O=C(Oc1c(CN2CCOCC2)cc(Cl)c2cccnc12)c1ccccc1Br | nt | -2.6 | 24.5* | 6.0 | 1.3 | 21.0
Cc1cccc(-c2nnc3n2N=C(c2ccccc2Br)CS3)c1 | -15.8 | 37.1* | 34.0* | 7.3 | 32.5* | 21.2
COc1ccc(/C=N/NC(=O)c2cc3cc(OC)c(OC)cc3[nH]2)cc1 | nt | nt | -9.0 | -33.7 | nt | nt
O=C(NNC(=O)c1ccc(O)cc1O)c1ccc(-c2ccccc2)cc1 | nt | nt | 24.0* | -4.5 | nt | 1.2
COc1ccc(COc2cc(-c3cccc(OC)c3)nc3ccc(NC(=O)c4ccc(N(C)C)cc4)cc23)cc1 | 11.0 | 75.9* | 48.7* | 22.9 | 74.6* | 14.9
C1CN(c2nc3nonc3nc2N2C[C@H]3CC[C@H]2C3)CCS1 | -5.5 | -3.1 | 0.2 | -17.9 | 0.2 | nt
Nc1c(C(=O)NC2CC2)c2nc3ccccc3nc2n1-c1ccc2c(c1)OCO2 | -4.2 | -0.9 | -0.6 | -21.6 | 3.4 | nt
CC(=O)c1ccc(OCC(O)CN2CCN(CC(O)COc3ccc(C(C)=O)cc3)CC2)cc1 (stereo not given) | -9.9 | -2.5 | -0.5 | -19.0 | -3.4 | nt
